# Data from PubChem BioAssay (NCATS).
# Several values for one entry are separate records, joined by “and”; a condition that tells them apart may be missing. Identical values can stand only once. Results filed as inconclusive are left out. Activity calls are given as the source filed them. Unless noted, calls follow the shape of the dose curve; as a rule, active = well fitted curve in the direction sought with a large enough effect; inconclusive = small, poorly fitted or top-dose-only effect, or another doubt; inactive = no such curve, though single readings can be large; an effect the other way counts as inactive or inconclusive.
# Legend:
# [1] = molecular target: Arylsulfatase A (Homo sapiens) (UniProt P15289); experiment: qHTS screen for enhancers of Arylsulfatase A (ASA1): LOPAC Validation Assay (AID 720538); settings: outcome: dose series up to 57.5 µM
# Chain of Arylsulfatase A (Homo sapiens) (P15289 whole entry, looked up): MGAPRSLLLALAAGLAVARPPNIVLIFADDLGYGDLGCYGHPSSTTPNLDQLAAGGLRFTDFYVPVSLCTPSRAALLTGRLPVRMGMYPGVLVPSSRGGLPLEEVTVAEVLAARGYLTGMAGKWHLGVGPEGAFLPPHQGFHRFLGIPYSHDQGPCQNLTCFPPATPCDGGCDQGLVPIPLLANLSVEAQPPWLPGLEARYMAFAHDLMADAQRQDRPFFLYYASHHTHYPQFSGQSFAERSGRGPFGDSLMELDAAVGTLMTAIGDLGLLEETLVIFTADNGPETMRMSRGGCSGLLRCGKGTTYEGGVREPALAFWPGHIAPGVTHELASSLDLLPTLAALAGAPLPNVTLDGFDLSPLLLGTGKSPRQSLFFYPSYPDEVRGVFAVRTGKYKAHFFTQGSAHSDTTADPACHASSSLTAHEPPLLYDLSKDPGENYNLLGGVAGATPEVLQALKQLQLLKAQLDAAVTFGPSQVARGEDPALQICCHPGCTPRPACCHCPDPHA
# How it was run: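 First, ASA-I179S fibroblasts from an MLD patient adhered for 6 hrs. Next, compounds were added for 48h. Then pNCS substrate (0.5mM final) with lysis buffer reacted 14h at room temperature before NaOH stop and fluorescence measurement.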
# [2] = qHTS for compounds that reverse cellular toxicity of Amyloid beta (A-beta) peptide in yeast: LOPAC Validation Assay (AID 720559);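 also: plate controls were DMSO for no effect and equimolar ferric chloride plus clioquinol rescue for full effect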
# How it was run: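 Activity is expressed relative to DMSO and an equimolar ferric chloride/clioquinol mix. Compounds were pinned into medium with A-beta-expressing yeast, grown 48 hr at 30 C, then read by absorbance at 600 nm.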
# [3] = qHTS for Activators of Parkin Expression: LOPAC Validation Assay (NLuc Reporter) (AID 720572;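 also: 0% = DMSO and 100% = positive control compound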)
# How it was run: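 Neuronal line stably carrying a FLuc/NLuc coincidence reporter under the Parkin promoter, seeded 24 h, then dosed in 7-point series for 24 h at 37 C. NLuc luminescence read after FLuc; normalized to DMSO and positive control (100%).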
# [4] = qHTS for Activators of Parkin Expression: LOPAC Validation Assay (FLuc Reporter) (AID 720573;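 also: 0% = DMSO and 100% = positive control compounds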)
# How it was run: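 A neuronal cell line harbouring FLuc and NLuc reporters behind the Parkin promoter was exposed to compounds for 24 h. Firefly luciferase signal, measured after 10 min with detection reagent, was scaled to DMSO and positive-control wells.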
# [5] = molecular target: T1, Hexokinase-4 (Homo sapiens) + Glucokinase regulatory protein (Homo sapiens) (UniProt P35557+Q14397); experiment: qHTS assay for inhibitors of recombinant human GCK-GKRP interaction: Diaphorase-coupled assay (AID 743205)
# T1 sequence (P35557 whole entry, looked up): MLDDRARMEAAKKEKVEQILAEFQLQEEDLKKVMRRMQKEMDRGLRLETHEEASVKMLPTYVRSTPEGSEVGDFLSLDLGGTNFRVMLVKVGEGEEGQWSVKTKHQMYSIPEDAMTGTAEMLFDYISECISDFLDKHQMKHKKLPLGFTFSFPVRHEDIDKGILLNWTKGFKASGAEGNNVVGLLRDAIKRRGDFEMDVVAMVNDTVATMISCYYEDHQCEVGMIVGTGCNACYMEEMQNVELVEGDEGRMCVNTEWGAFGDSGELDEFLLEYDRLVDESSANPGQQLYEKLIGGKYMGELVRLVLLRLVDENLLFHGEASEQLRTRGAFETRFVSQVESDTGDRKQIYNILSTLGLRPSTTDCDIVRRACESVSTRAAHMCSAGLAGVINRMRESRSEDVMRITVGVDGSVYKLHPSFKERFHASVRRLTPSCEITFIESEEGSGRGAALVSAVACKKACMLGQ
# T1 sequence (Q14397 whole entry, looked up): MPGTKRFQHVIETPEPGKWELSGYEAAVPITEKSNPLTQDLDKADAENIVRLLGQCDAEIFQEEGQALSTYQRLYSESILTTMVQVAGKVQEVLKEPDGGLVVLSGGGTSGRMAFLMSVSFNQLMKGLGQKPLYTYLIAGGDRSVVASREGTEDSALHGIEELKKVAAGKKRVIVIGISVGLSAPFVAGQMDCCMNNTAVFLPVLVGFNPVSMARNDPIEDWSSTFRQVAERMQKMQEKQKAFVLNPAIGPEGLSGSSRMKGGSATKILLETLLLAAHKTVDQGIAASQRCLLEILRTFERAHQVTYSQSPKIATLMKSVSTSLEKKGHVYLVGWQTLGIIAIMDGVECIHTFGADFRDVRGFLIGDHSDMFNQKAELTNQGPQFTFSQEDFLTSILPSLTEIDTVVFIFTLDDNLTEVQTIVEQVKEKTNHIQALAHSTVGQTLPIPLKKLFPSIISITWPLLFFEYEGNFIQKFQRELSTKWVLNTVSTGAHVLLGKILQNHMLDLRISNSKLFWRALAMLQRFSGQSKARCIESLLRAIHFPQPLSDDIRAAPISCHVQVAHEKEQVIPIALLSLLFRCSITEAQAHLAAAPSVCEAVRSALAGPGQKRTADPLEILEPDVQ
# How it was run: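 Inhibitors of the GCK–GKRP complex relieve GKRP suppression of GCK, detected through a G6PDH–diaphorase cascade reducing resazurin. Human GST-GCK and FLAG-GKRP are used at 10 nM with 5 mM glucose and 0.4 mM ATP.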
# [6] = qHTS Assay for Identifying Gametocytocidal Compounds (AID 743244); also: potency is read from the fitted curve at half-maximal effect;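 as to max response: % is scaled to controls: 0 for no effect and ±100 for the full control effect; actives lower the fluorescent signal which means gametocytes are killed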; settings: P. falciparum 3D7 stage III-V gametocytes, alamarBlue, 72 h; max response: stronger effect = lower value
# How it was run: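 In this qHTS viability screen, late-stage 3D7 gametocytes are incubated with compound for 72 h, then with alamarBlue for 24 h; reduced resorufin fluorescence marks killing.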
# [7] = qHTS profiling of the MIPE4 collection as inhibitors of Plasmodium falciparum (3D7) proliferation (AID 743344; call rule not given here;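 also: scaled between DMSO vehicle wells and 0.29 µM artemisinin as full inhibition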); settings: P. falciparum 3D7 in erythrocytes, SYBR Green DNA fluorescence, 72 h; at 28.5 µM (top of the series) unless noted
# How it was run: (§1)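 Erythrocytes infected with P. falciparum (0.3% parasitemia, 2.5% hematocrit) incubated with compounds 72 h at 37 C, 5% CO2. Lysis with saponin/Triton buffer containing SYBR Green I, overnight at room temperature in the dark; DNA fluorescence (485/535 nm) normalised to 0.29 uM artemisinin and DMSO.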
# [8] = qHTS profiling of the MIPE4 collection as inhibitors of Plasmodium falciparum (DD2) proliferation (AID 743345; call rule not given here); settings: P. falciparum Dd2 in erythrocytes, SYBR Green DNA, 72 h; at 28.5 µM (top of the series) unless noted
# How it was run: as §1
# [9] = qHTS profiling of the MIPE4 collection as inhibitors of Plasmodium falciparum (DD2) proliferation (Rep 2) (AID 743346; call rule not given here); settings: P. falciparum Dd2 in erythrocytes, SYBR Green DNA, 72 h; at 28.5 µM (top of the series) unless noted
# How it was run: as §1
# [10] = qHTS profiling of the MIPE4 collection as inhibitors of Plasmodium falciparum (HB3) proliferation (AID 743347; call rule not given here;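 also: plate controls were DMSO vehicle wells for no effect and artemisinin wells for full effect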); settings: P. falciparum HB3 in erythrocytes, SYBR Green DNA, 72 h; at 28.5 µM (top of the series) unless noted
# How it was run: as §1
# [11] = molecular target: T1, Hexokinase-4 (Homo sapiens) + Glucokinase regulatory protein (Homo sapiens); experiment: qHTS assay for inhibitors of recombinant human GCK-GKRP interaction: HTRF assay (AID 743207);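 also: 0% = DMSO with GCK present and -100% = DMSO wells lacking GCK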
# How it was run: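 Steps: dispense GCK–GKRP complex (5 nM each, GST- and FLAG-tagged) with 2 uM S6P; pin in compounds; add XL665/Eu-cryptate-labelled antibodies; incubate 60 min at room temperature; read time-resolved FRET at 665 and 615 nm.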
# [12] = qHTS profiling for inhibitors of Plasmodium falciparum (DD2) proliferation (AID 743323; call rule not given here); settings: lower = more inhibition; at 28.7 µM (top of the series) unless noted
# How it was run: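 P. falciparum Dd2-infected erythrocytes (0.3% parasitemia, 2.5% hematocrit) exposed 72 h at 37 C, 5% CO2. Lysis with SYBR Green, overnight at room temperature, fluorescence 485/535 nm; normalized to 0.29 uM artemisinin and DMSO.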
# [13] = qHTS profiling for inhibitors of Plasmodium falciparum (HB3) proliferation (AID 743324); settings: Plasmodium falciparum HB3 blood-stage proliferation; at 28.7 µM (top of the series) unless noted;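 also: 100% = DMSO vehicle wells and 0% = artemisinin-treated control wells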
# How it was run: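 P. falciparum HB3 grown in erythrocytes (0.3% parasitemia, 2.5% hematocrit final) with compound for 72 h at 37 C, 5% CO2. Parasite DNA detected by SYBR Green after saponin/triton lysis overnight; normalized to 0.29 uM artemisinin and DMSO.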
# [14] = qHTS profiling for inhibitors of Plasmodium falciparum (3D7) proliferation (AID 743322; call rule not given here;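 also: infected erythrocytes exposed to compound for 72 h before lysis; 100% = DMSO vehicle wells and 0% = 0.29 µM artemisinin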); settings: P. falciparum 3D7 proliferation; at 28.7 µM (top of the series) unless noted
# How it was run: as §1
# [15] = qHTS assay for small molecule agonists of the antioxidant response element (ARE) signaling pathway measured by Nrf2-dependant transcriptional activity (AID 720636; active = well fitted curve in the direction sought with a large enough effect in the repeat runs; an effect the other way counts as inactive or inconclusive;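 also: HepG2 cells with an ARE-driven luciferase reporter; % of control where 0% means no effect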)
# How it was run: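 Nrf2-dependent transcription is measured in ARE-luc HepG2 cells: compound is applied for 16 hr at 37 C after a 6 hr attachment period, and luciferase activity is quantified by luminescence using ONE-Glo.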
# [16] = qHTS assay for cell viability of HEK293 cells (AID 743288); settings: ATP luminescence (CellTiter-Glo), 18 h; max response: stronger effect = lower value; also: % is scaled to controls: 0 for no effect and ±100 for the full control effect; nearly all actives have a fitted effect of over 50% in size
# How it was run: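 The Tox21 protocol used parental HEK293 cells treated for 18 h at 37 C with compounds delivered by pintool; ATP-coupled luminescence after 30 min at room temperature gave viability.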
Compound,outcome [1],outcome [2],Potency [3],outcome [4],outcome [5],max response [6],"parasite growth, % of DMSO control [7]","parasite growth remaining, % of DMSO control (lower = more inhibition) [8]","parasite growth, % of control (lower = inhibition) [9]","growth, % of control [10]",outcome [11],Potency [6],"activity, percent of control [12]","remaining proliferation (% of control), lower = more inhibition [13]",remaining parasite growth % (stronger effect = lower value) [14],outcome [15],max response [16]
NNCCc1ccccc1,inactive,inactive,inactive,inactive,inactive,-2.24% (inactive) and 11.6% (inactive),88.8%,24.6%,79.6%,96.6%,–,–,–,–,–,–,–
Cc1cn[nH]c1,inactive,inactive,inactive,inactive,inactive,28.3% (inactive) and 8.61% (inactive),5.44%,10%,6.63%,8.35%,–,–,–,–,–,–,–
Cc1cccc(-c2[nH]c(C(C)(C)C)nc2-c2ccc3nccnc3c2)n1,inactive,inactive,inactive,inactive,inactive,–,23.7%,47.6%,34.2%,6.8%,inactive,0.662 µM (active),67.1%,27%,–,–,–
c1ccc([C@H]2CN3CCSC3=N2)cc1,inactive,inactive,inactive,inactive,inactive,4.37% (inactive),92.1%,98.3%,63.1%,95.1%,–,–,–,–,–,–,–
Cc1ccc(-n2nc(C(C)(C)C)cc2NC(=O)Nc2ccc(OCCN3CCOCC3)c3ccccc23)cc1,–,–,–,–,–,–,29.4%,84.5%,31.6%,72.4%,–,12.6 µM (active),14.4%,5.8%,24.3%,–,–
NCCc1ccc(O)c(O)c1,–,inactive,inactive,inactive,inactive,–,74.8%,20.2%,39.7%,53.9%,–,–,–,–,–,–,–
C1COC(NC(C2CC2)C2CC2)=N1,–,inactive,inactive,inactive,inactive,8.63% (inactive) and 12.8% (inactive),72.7%,88.7%,67.2%,82.6%,–,–,–,–,–,–,–
C[C@]1(c2nc3c(C(N)=O)cccc3[nH]2)CCCN1,–,–,–,–,–,20.1% (inactive),88.7%,94.9%,85.5%,88.5%,–,–,87.4%,94%,93.1%,–,–
CCOC(=O)C1=C[C@@]2(CC)CCCN3CCc4c(n1c1ccccc41)[C@H]32,–,–,–,–,–,-2.64% (inactive),–,–,–,–,–,–,56.5% [at 18.4 µM],25.8% [at 18.4 µM],66.2% [at 18.4 µM],–,–
Cc1c(C)c2c(c(C)c1O)CCC(C)(COc1ccc(CC3SC(=O)NC3=O)cc1)O2 (stereo not given),–,–,–,–,–,13.5% (inactive) and 17.4% (inactive),35.4%,83.4%,43.6%,62.4%,–,–,80%,46.8%,93.1%,inactive,-10.3% (inactive)
